In PubChem BioAssay (NCI):
Compounds without any hit were thinned out: in the full panel of roughly 83,000, 20% have a hit.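 Cells were grown in 96-well plates and exposed to the test compound at a single concentration for 48 hours; results are reported as percent growth, with values below 10 considered active.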 A number with no mark means an inactive call. The source made the active and inactive calls.

These molecules were tested on MDA-MB-468 breast (assay: NCI-60 one-dose screen, 48 h (100 = growth as untreated, 0 = no growth, -100 = all killed)). Details: 10 µM unless noted.
Molecule `O=C1CCC(C(=O)N/N=C/c2ccc([N+](=O)[O-])cc2)N1` (centres undefined) has a growth of 110%.
In the case of `CC(CN)[C@@H]1CC[C@]2(CO)CC[C@]3(C)[C@H](CC[C@@H]4[C@@]5(C)CCC(N)C(C)(C)[C@@H]5CC[C@]43C)[C@@H]12` (some centres undefined), the growth was 6.19% (active).
Work on `[O-]/[N+](=C\C=C\c1ccccc1)c1ccccc1` yielded a growth of 113%.
In the case of `COc1ccc(C2CC(c3cccc(OC)c3)=NN2C(=O)c2cc(OC)c(OC)c(OC)c2)cc1` (centres undefined), the growth was 29.2%.
`CCOC(=O)c1cc(-c2cccnc2)nc2c(Cl)cc(Cl)cc12` was tested, and the growth was 117%.
`NC(N)=Nc1ccc(Oc2cccc(NC(N)=Nc3ccc(Cl)c(C(F)(F)F)c3)c2)cn1` was tested, and the growth was 6.72% (active).
`Nc1ncc(-c2ccc3ncnc(N4CCc5cc(F)c(Cl)cc54)c3c2)cc1CO` was tested, and the growth was -39.8% (active).
With `COc1ccc(C(=O)N2c3ccccc3Sc3ccccc32)c(OC)c1` the growth was 0.159% (active).
`N=C(N)SCc1cccc2c(CSC(=N)N)cccc12` was tested, and the growth was 108%.
`NCCCNc1nc2ccccc2c2c(=O)c3cc(Cl)ccc3sc12` was tested, and the growth was -19.1% (active).
`COc1cc(/C=C2/C(=O)Nc3ccc(Cl)cc32)ccc1OCc1ccc(Cl)cc1` was tested, and the growth was 87.2%.
In the case of `CN(C)c1ccc(-c2ccc3c(c2)c(-c2ccccc2)nc(=O)n3C)cn1`, the growth was 5.69% (active).
Work on `[2H]c1nc(Nc2ncc(F)c(-c3cc(F)c4nc(C)n(C(C)C)c4c3)n2)c([2H])c([2H])c1CN1CCN(C([2H])([2H])C([2H])([2H])[2H])CC1` yielded a growth of 103%.
`c1ccc(CCn2nnc3c(Nc4ccc(N5CCOCC5)cc4)ncnc32)cc1` gave a growth of 76%.
